Cytotoxicity data for 93 molecules are collected here from PubChem BioAssay AID430 (Sanford-Burnham Center for Chemical Genomics, 2006).

SMILES strings stand for the structures. Hit rate of the full screen: of about 63,000 compounds, about 1,100 (1.7%) were called active. No stated cut-off is given here; in the data, active means cytotoxicity above about 50%; inactive means the rest. This excerpt belongs to a sample that is enriched for actives. Entries with a potency or affinity are not part of this list.

The assay in a line: HPDE-C7 pancreatic duct cell viability loss – fluorescence, HTS (AID 430).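 Further: cells exposed to compound for 48 hours before viability readout; 0% = vehicle and 100% = reference cytotoxic drug.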 The note with it: HPDE-C7 pancreatic duct cells viability, at 10 µM, active compounds read high.
Consider `Nc1nnnn1/N=C/C=C/c1ccccc1`, for which the cytotoxicity is -7.1% (inactive).

Take `Cc1nc(SCc2ccccc2)c(C(F)(F)F)c(=O)[nH]1`: the cytotoxicity was 2.3% (inactive).

For `CCC(=O)Nc1nonc1-c1nc2ccccc2n1Cc1ccccc1`, the cytotoxicity is 6.6% (inactive).

For `CCSc1nc2c(c(=O)[nH]c(=O)n2C)n1CC(O)COc1ccccc1C` (stereo not drawn), the cytotoxicity was -1.3% (inactive).

In the case of `CCc1nnc(NC(=O)c2ccc(S(=O)(=O)N(CC)Cc3ccccc3)cc2)o1`, the cytotoxicity is 35.7% (inactive).

`Cc1ccccc1NC(=O)CSc1nc2c(c(-c3ccco3)c1C#N)CCCC2`: the cytotoxicity was -20.7% (inactive).

`COc1ccc(C2=NOC(C(=O)NCc3ccccc3)C2)cc1` (stereo not drawn): the cytotoxicity was 54.5% (active).

For `COCCn1c(SCC(=O)N2CCCC2)nnc1-c1ccoc1C`, the cytotoxicity was 5.7% (inactive).

Take `COC(=O)c1ccc(C(=O)Nc2ccc(N)cc2N)cc1`: the cytotoxicity is -13.9% (inactive).

On to `O=C1NC(c2ccccc2)(C(F)(F)F)SC2=NCCCN12` (stereo not drawn), for which the cytotoxicity was -2.2% (inactive).

In the case of `COCCOC(=O)c1[nH]c2c(c1C)C(=O)CC(c1ccco1)C2` (stereo not drawn), the cytotoxicity is 60.3% (active).

As for `COc1ccc(-n2c(Cc3cccn3C)nnc2SCC(=O)Nc2ccccc2F)cc1`, the cytotoxicity is -11.2% (inactive).

For `Cc1nc(Nc2ccccc2)[nH]c(=O)c1CCC(C)C`, the cytotoxicity was -16.8% (inactive).

Turning to `O=C(NCc1cccnc1)C1c2ccccc2C(=O)N1Cc1ccco1` (stereo not drawn), the cytotoxicity is -4.7% (inactive).

Take `COc1ccc(OC)c(NC(=O)CCN2CCN(Cc3ccccc3)CC2)c1`: the cytotoxicity was 0.1% (inactive).

In the case of `Cc1csc2ncc(C(=O)Nc3ccc4c(c3)OCCO4)c(=O)n12`, the cytotoxicity was -20.4% (inactive).

With `O=C(Nc1ccc(N2CCCCC2)cc1)c1ccc(F)cc1`, the cytotoxicity is 23.5% (inactive).

Take `CCOC(=O)CSC1=C(C#N)C(c2ccco2)C(C(=O)OCc2ccccc2)=C(C)N1` (stereo not drawn): the cytotoxicity was 58.8% (active).

Regarding `Cc1nnc(SCC(=O)n2c3c(c4ccccc42)CCCC3)s1`, the cytotoxicity is -1% (inactive).

With `O=S(=O)(/C=C/c1ccccc1)n1cnc2ccccc21`, the cytotoxicity is 22.4% (inactive).

Regarding `O=C(Nc1ccc(NC(=O)C2CC2)nc1)c1ccccn1`, the cytotoxicity was -20.6% (inactive).

With `CCOC(=O)CSc1nc(N)c(C#N)c(-c2ccc(OC)cc2)c1C#N`, the cytotoxicity was -6.1% (inactive).

With `CCOC(=O)CSC1=C(C#N)C(c2ccccc2OC)CC(=O)N1` (stereo not drawn), the cytotoxicity was 54.9% (active).

Take `CCCCOc1ccc(C(=O)N2CCC(C)CC2)cc1`: the cytotoxicity was -20.7% (inactive).

With `CCOC(=O)C1CCCN(C2CC(=O)N(c3ccc(C)c(C)c3)C2=O)C1` (stereo not drawn), the cytotoxicity is -3.2% (inactive).

Turning to `Cc1nnc(SCc2ccc(Cl)cc2)n1CC1CCCO1` (stereo not drawn), the cytotoxicity was 2.4% (inactive).

In the case of `COc1ccc(C2C(C(C)=O)=C(O)C(=O)N2C)c(OC)c1` (stereo not drawn), the cytotoxicity is 6.1% (inactive).

For `CCOC(=O)CSc1nc2cc(C(=O)N3CCC(C(N)=O)CC3)ccc2c(=O)n1-c1ccccc1`, the cytotoxicity is -8.3% (inactive).

On to `Cc1cc(NC(=O)COC(=O)c2ccc(S(=O)(=O)N3CCCc4ccccc43)cc2)no1`, for which the cytotoxicity is 58.6% (active).

In the case of `N#C/C(C(=O)Oc1ccccc1)=C1\C=CC=CN1`, the cytotoxicity is 1.2% (inactive).

Regarding `COc1ccc(-n2nnnc2-c2cccc(OC)c2)cc1`, the cytotoxicity is 68.4% (active).

For `CCOC(=O)c1c(CNCCN(CC)CC)n(C)c2cc(Br)c(OC)cc12`, the cytotoxicity was 57.3% (active).

For `Cc1cc(NC(=O)CSc2nnc3c(C)cc4c(C)ccc(C)c4n23)no1`, the cytotoxicity is 64.6% (active).

In the case of `COc1cc(S(=O)(=O)N2CCCC3(CCCCC3)C2)ccc1-n1cnnn1`, the cytotoxicity was 78.1% (active).

For `Cc1ccc(S(=O)(=O)NCC(C)NS(=O)(=O)c2ccc(C)cc2)cc1` (stereo not drawn), the cytotoxicity was -44.3% (inactive).

`Cc1ccc(NC(=O)c2ccc(OC(=O)c3ccco3)cc2)cc1`: the cytotoxicity is -5.6% (inactive).

Consider `CC(=O)Nc1ccc(-n2c(C)nc(=O)c(-c3ccccc3)c2C)cc1`, for which the cytotoxicity is 2.9% (inactive).

For the molecule `CCOC(=O)COC(=O)c1ccc(O)cc1`, the cytotoxicity is -3.6% (inactive).

Consider `Fc1ccc(-n2c(-c3ccco3)nc3nc4ccccc4nc32)cc1`, for which the cytotoxicity is -1.1% (inactive).

Take `O=C(NC1CCN(C(=O)Nc2ccccc2)CC1)C1CCCCC1`: the cytotoxicity is -8.9% (inactive).

As to `COc1ccc(C(=O)CSc2nnc(-c3cc4ccccc4cc3O)n2Cc2ccco2)cc1`, the cytotoxicity was 55.6% (active).

With `Cc1cc(NC(=O)CSc2nnc(-c3ccco3)n2Cc2ccco2)no1`, the cytotoxicity is -9.5% (inactive).

Turning to `O=C(Cn1nc(-c2ccccc2)c2ccccc2c1=O)NCCN1CCOCC1`, the cytotoxicity was -11.2% (inactive).

`Cc1nc(SCC(=O)Nc2c(C)n(C)n(-c3ccccc3)c2=O)n[nH]1`: the cytotoxicity is -18.3% (inactive).

Turning to `CCOC(=O)c1ccc(NC(=O)CN2CCc3ccccc3C2)cc1`, the cytotoxicity is 57.6% (active).

In the case of `COc1ccc(Br)cc1S(=O)(=O)N(CC(=O)N1CCOCC1)c1ccccc1`, the cytotoxicity is -5.3% (inactive).

With `c1ccc(-c2nnc3sc(-c4csc5c4CCCC5)nn23)cc1`, the cytotoxicity was 75% (active).

Turning to `CCOC(=O)Cn1c(-c2nonc2NC(=O)c2ccccc2F)nc2ccccc21`, the cytotoxicity was 41.5% (inactive).

For `COc1ccc(N(C)S(=O)(=O)c2cccc3cccnc23)c(OC)c1`, the cytotoxicity is 51.4% (active).

Turning to `CSc1nc2ccc(S(=O)(=O)NC3CCCCC3)cc2s1`, the cytotoxicity was 6.9% (inactive).

As to `CCCc1[nH]nc2c1C(c1ccccc1OC)C(C#N)=C(N)O2` (stereo not drawn), the cytotoxicity was 4.9% (inactive).

As for `CCN1CCN(c2ccc(NC(=O)COc3ccccc3Cl)cc2)CC1`, the cytotoxicity is -13.4% (inactive).

As for `CCn1c(=O)cc(C(=O)OC)sc1=Nc1ccc(F)c(F)c1`, the cytotoxicity was 17.4% (inactive).

Take `CN(C)c1ccc(-c2nn3c(-c4ccncc4)nnc3s2)cc1`: the cytotoxicity is -9.1% (inactive).

Regarding `Cc1nc(-c2ccccc2)cc(=O)[nH]1`, the cytotoxicity was 4% (inactive).

`Cc1c(C(=O)OCC2CCCO2)[nH]c2c1C(=O)CC(c1ccc(N(C)C)cc1)C2` (stereo not drawn): the cytotoxicity is -4.3% (inactive).

Turning to `N#Cc1c(-c2ccccc2)cc(C2CC2)nc1N`, the cytotoxicity is -2.8% (inactive).

Consider `Cc1nc2ccccn2c(=O)c1CCN1CCC(C(=O)c2ccc(F)cc2)CC1`, for which the cytotoxicity was -14.3% (inactive).

As for `Cc1ccccc1OCc1nc(-c2ccc(-n3cccc3)cc2)no1`, the cytotoxicity is 62.3% (active).

In the case of `COc1ccc(C2CC(C(F)(F)F)n3nc(C(=O)Nc4ccc5c(c4)OCO5)cc3N2)cc1` (stereo not drawn), the cytotoxicity was -7% (inactive).

Take `O=C(Oc1c(Cl)cc(Cl)c2cccnc12)N1CCOCC1`: the cytotoxicity is 3.3% (inactive).

As for `CCOc1ccc(N(CC(=O)N2CCc3ccccc32)S(=O)(=O)c2c(C)noc2C)cc1`, the cytotoxicity was -26.9% (inactive).

`Cc1nc(NC(=O)C2CC2)sc1C(=O)N1CCCCC1`: the cytotoxicity is 11.8% (inactive).

As to `Nc1ccc(-c2nc3ccc(-c4nc5ccccc5o4)cc3[nH]2)cc1`, the cytotoxicity is 76.2% (active).

As to `N#Cc1c(N2CCCC2)nc(N)c2c(N)nc(N3CCCC3)cc12`, the cytotoxicity was 1.9% (inactive).

For `COCCOC(=O)c1[nH]c2c(c1C)C(=O)CC(c1cc(OC)ccc1OC)C2` (stereo not drawn), the cytotoxicity is 16.4% (inactive).

On to `CCC(O)c1cc2c(cc1NC(=O)c1ccc(C)cc1)OCCO2` (stereo not drawn), for which the cytotoxicity was -1.6% (inactive).

Turning to `CCOC(=O)N1CCN(S(=O)(=O)c2ccc(C(=O)Nc3nc4ccc(F)cc4s3)cc2)CC1`, the cytotoxicity is -8% (inactive).

As to `CCS(=O)(=O)N1Cc2ccccc2CC1C(=O)Nc1nc2ccccc2[nH]1` (stereo not drawn), the cytotoxicity is 6.5% (inactive).

Regarding `COc1ccc(S(=O)(=O)N(C)CC(=O)O)c2ccccc12`, the cytotoxicity was 1.2% (inactive).

`c1ccc(Nc2ncnc3c2oc2ccccc23)cc1`: the cytotoxicity is -9.3% (inactive).

Turning to `Cc1c(C(=O)OC(C)C)[nH]c2c1C(=O)CC(C)(C)C2`, the cytotoxicity is -0.2% (inactive).

As to `Cc1cccc(S(=O)(=O)C(C#N)c2nc3ccccc3nc2N2CC(C)OC(C)C2)c1` (stereo not drawn), the cytotoxicity was 7.1% (inactive).

Turning to `Cc1cccc(S(=O)(=O)c2c(N)n(/N=C/c3cccnc3)c3nc4ccccc4nc23)c1`, the cytotoxicity is 28.2% (inactive).

For `Nc1nc(-c2ccccc2Br)cs1`, the cytotoxicity is 11.7% (inactive).

With `COC(=O)c1ccccc1NC(=O)CSc1nnc(CNS(=O)(=O)c2ccc(C)cc2)n1C`, the cytotoxicity is -12.6% (inactive).

Regarding `CCOC(=O)c1cnc(SCC(=O)Nc2nnc(CC)s2)nc1N`, the cytotoxicity is -4.3% (inactive).

On to `CC(C)(C)OC(=O)N1CCN(c2ccc(NC(=O)c3cc4ccccc4oc3=O)cc2)CC1`, for which the cytotoxicity was -30.1% (inactive).

Regarding `CCOc1ccc2[nH]c(=O)c(CN(CCO)C(=O)c3ccc(Br)cc3)cc2c1`, the cytotoxicity was 6.1% (inactive).

Consider `N#Cc1c(N2CCN(C(=O)c3ccco3)CC2)nc(-c2ccccc2)c2c1CCCC2`, for which the cytotoxicity was 9.1% (inactive).

Turning to `COc1ccccc1N1CCN(C(=O)Nc2cccc(C)c2)CC1`, the cytotoxicity was -2.6% (inactive).

On to `CCC(=O)NC1=C(C#N)C2(CCCC2)Cc2ccccc21`, for which the cytotoxicity is 10.4% (inactive).

In the case of `COc1ccc(NC(=O)CSc2nc3ccccc3c(=O)n2-c2ccc3c(c2)OCO3)c(OC)c1`, the cytotoxicity was 33.6% (inactive).

With `COc1ccc(-c2nnc3sc(-c4cccs4)nn23)cc1OC`, the cytotoxicity is 20.2% (inactive).

Take `O=C(Nc1nc2c(s1)CCCC2)c1cc2n(n1)C(C(F)(F)F)CC(C1CC1)N2` (stereo not drawn): the cytotoxicity was 45.6% (inactive).

For `O=C(NCc1ccccc1)c1cccc(NC(=O)c2ccco2)c1`, the cytotoxicity was 44.7% (inactive).

On to `N#Cc1nc(-c2ccc(OCc3ccccc3)cc2)oc1NCCN1CCOCC1`, for which the cytotoxicity is -1% (inactive).

`COc1ccc(-c2[nH]ncc2Oc2ccccc2OC)c(O)c1`: the cytotoxicity is 6.8% (inactive).

As to `CCOC(=O)c1c(NC(=O)c2cccs2)sc(C)c1CC`, the cytotoxicity is -2.4% (inactive).

For the molecule `O=C(C1=C(O)C(=O)N(c2ncccn2)C1c1ccc(Cl)c(Cl)c1)c1ccco1` (stereo not drawn), the cytotoxicity is 7.8% (inactive).

With `Cc1ccc2nc(N3CCC(C(=O)O)CC3)nc(-c3ccccc3)c2c1`, the cytotoxicity was -3.3% (inactive).

Consider `Cc1nc2c(c(=O)n1CCC1=CCCCC1)c1nc3ccccc3nc1n2/N=C/c1ccco1`, for which the cytotoxicity is 63.7% (active).

With `CC(=O)NC(CCS(C)(=O)=O)C(=O)Nc1c(C)cccc1C` (stereo not drawn), the cytotoxicity is 10.4% (inactive).
